PubChem BioAssay (NCATS)
Results filed as inconclusive are left out. Where a call stands in place of a potency, no number is given. Activity calls are given as the source filed them. Calls come from the whole dose curve; as a rule, active = well fitted inhibition curve with a large enough effect; inconclusive = small, poorly fitted or top-dose-only effect; inactive = flat fitted curve, though single readings scatter.

Assays:
Experiment in all cases: qHTS profiling for inhibitors of Plasmodium falciparum proliferation (AID 504749); note: nearly all actives have a fitted effect of over 60% in size
Settings in all cases: P. falciparum in erythrocytes, SYBR Green DNA, 72 h; series mostly up to 28.7 µM
CP250 = system: CP250
How it was run: (§1)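 P. falciparum-infected erythrocytes (0.3% parasitemia, 2.5% hematocrit final) were exposed to compounds for 72 h at 37 C in 5% CO2, then lysed with SYBR Green buffer overnight at room temperature; parasite DNA fluorescence was normalized to artemisinin and DMSO controls.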

CP252 = system: CP252
How it was run: as §1

CP256 = system: CP256
How it was run: as §1

CP260 = system: CP260
How it was run: as §1

CP262 = system: CP262
How it was run: as §1

CP265 = system: CP265
How it was run: as §1

CP266 = system: CP266
How it was run: as §1

CP268 = system: CP268
How it was run: as §1

CP269 = system: CP269
How it was run: as §1

CP286 = system: CP286
How it was run: as §1
Potency is the fitted concentration of half-maximal effect.

Row | Compound | Potency (CP250) | Potency (CP252) | Potency (CP256) | Potency (CP260) | Potency (CP262) | Potency (CP265) | Potency (CP266) | Potency (CP268) | Potency (CP269) | Potency (CP286)
1 | COCc1c(C(C)C)nc(C(C)C)c(/C=C/[C@@H](O)C[C@@H](O)CC(=O)O)c1-c1ccc(F)cc1 | inactive | inactive | inactive | inactive | inactive | inactive | inactive | inactive | inactive | inactive
2 | O=C(O)CCCCC(=O)O | inactive | inactive | inactive | inactive | inactive | inactive | inactive | inactive | inactive | inactive
3 | CC(=O)OCC(=O)NCCCOc1cccc(CN2CCCCC2)c1 | inactive | inactive | inactive | inactive | inactive | inactive | inactive | inactive | inactive | inactive
4 | Oc1ccc(Cl)cc1Sc1cc(Cl)ccc1O | inactive | inactive | inactive | inactive | inactive | inactive | inactive | inactive | inactive | inactive
5 | COC(=O)[C@@H]1CC2=CC(=O)CC[C@]2(C)[C@@]23O[C@@H]2C[C@@]2(C)[C@@H](CC[C@@]24CCC(=O)O4)[C@H]13 | inactive | inactive | inactive | inactive | inactive | inactive | inactive | inactive | inactive | inactive
6 | CCCCCCCCCCCCCCCC[N+](C)(C)CC | 5.01 µM (active) | 5.01 µM (active) | 5.01 µM (active) | 2.82 µM (active) | 4.78 µM (active) | 5.01 µM (active) | 13.5 µM (active) | 6.75 µM (active) | 4.26 µM (active) | 1.41 µM (active)
7 | CN=C(NC#N)NCCSCc1csc(N=C(N)N)n1 | inactive | inactive | inactive | inactive | inactive | inactive | inactive | inactive | inactive | inactive
8 | CCCCOc1ccc(C(=O)CCN2CCCCC2)cc1 | inactive | inactive | inactive | inactive | inactive | inactive | inactive | inactive | inactive | inactive
9 | C#C[C@]1(OC(C)=O)CC[C@H]2[C@@H]3CCC4=C[C@@H](OC(C)=O)CC[C@@H]4[C@H]3CC[C@@]21C | inactive | inactive | inactive | inactive | inactive | inactive | inactive | inactive | inactive | inactive
10 | Cc1ccnc(NS(=O)(=O)c2ccc(N)cc2)n1 | inactive | inactive | inactive | inactive | inactive | inactive | inactive | inactive | inactive | inactive
11 | CCCCCCCCCCCCCCCCCC(=O)OCC(O)CO (stereo not given) | inactive | inactive | inactive | inactive | inactive | inactive | inactive | inactive | inactive | inactive
12 | COc1ccc(C2C(=O)c3ccccc3C2=O)cc1 | inactive | inactive | inactive | inactive | inactive | inactive | inactive | inactive | inactive | inactive
13 | Cc1c(C(N)=O)cc([N+](=O)[O-])cc1[N+](=O)[O-] | inactive | inactive | inactive | inactive | inactive | inactive | inactive | inactive | inactive | inactive
14 | CC(Cc1cccc(C(F)(F)F)c1)NCCOC(=O)c1ccccc1 (stereo not given) | inactive | inactive | inactive | inactive | inactive | inactive | inactive | inactive | inactive | inactive
15 | CCC(=O)c1c(O)cc(O)cc1O | inactive | inactive | inactive | inactive | inactive | inactive | inactive | inactive | inactive | inactive
16 | COc1cc(NS(C)(=O)=O)ccc1Nc1c2ccccc2nc2ccccc12 | 1.58 µM (active) | 0.891 µM (active) | 1 µM (active) | 1 µM (active) | 3.79 µM (active) | 1 µM (active) | 5.36 µM (active) | 3.38 µM (active) | 4.78 µM (active) | 2 µM (active)
17 | NC(CO)(CO)CO | inactive | inactive | inactive | inactive | inactive | inactive | inactive | inactive | inactive | inactive
18 | OCc1ccccc1O | inactive | inactive | inactive | inactive | inactive | inactive | inactive | inactive | inactive | inactive
